# High-throughput results (PubChem BioAssay)
# Shown are actives, neighbours in structure and some others; about 14% of the full set was active somewhere.
# Sm TGR inh – inhibitors of Schistosoma mansoni thioredoxin glutathione reductase. Potency, µM (top dose mostly 114 µM), without a hit: at the top dose activity change, negative = inhibition, most hits filed as inhibitors. Q962Y6. purified TGR, DTNB reduction, TNB absorbance 405 nm. actives 3% (n = 360,000); further: potency means the concentration at half of the fitted maximal effect; nearly all actives have a fitted effect of over 60% in size
#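 Kinetic colorimetric format: TGR-catalysed, NADPH-driven DTNB reduction monitored via TNB absorbance. Enzyme dispensed at 20 nM; compound exposure 15 min at room temperature before reaction start.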
# Pf growth 96h – P. falciparum growth inhibition at 96 hour, primary screen for plastid delayed-death inhibitors; P. falciparum luciferase reporter growth, 96 h; Potency, µM (highest dose often 28.7 µM), without a hit: at the highest dose activity change, negative = inhibition, most hits filed as inhibitors; actives 6.9% (n = 320,000); AID 504834; further: potency means the concentration at half of the fitted maximal effect
#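 Readout is luminescence from an integrated firefly luciferase in P. falciparum. Red cells, 2% hematocrit and 0.05% parasitemia final, were cultured with compound through two parasite generations (96 hours) at 37 C, 5% CO2.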
# HCMV inh – inhibitors of human cytomegalovirus; HFF cells, HCMV-luciferase reporter, 72 h; stronger effect = lower value; actives 4.5% (n = 410,000); activity change, negative = inhibition, % at 57.5 µM; AID 1259415; in the data active means activity change below about -60%; inconclusive means no clear call, values can overlap the other calls; inactive means above about -39%
#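 HFF cells seeded 16 h at 37C, treated with compounds, infected with luciferase-reporter HCMV at MOI 1 PFU/cell; luciferase read at 72 h post infection, normalized to buffer-only and Salinomycin controls.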
# FBPA Giardia inh – blocks Giardia fructose-bisphosphate aldolase activity; purified Giardia FBPA; actives 0.71% (n = 290,000); A8B2U2; Potency, µM (highest dose often 59.6 µM), for inactives: at the highest dose activity, negative = inhibition, usual class: inhibitors; further: potency means the concentration at half of the fitted maximal effect; nearly all actives have a fitted effect of over 55% in size
# Target sequence (A8B2U2 whole entry, looked up): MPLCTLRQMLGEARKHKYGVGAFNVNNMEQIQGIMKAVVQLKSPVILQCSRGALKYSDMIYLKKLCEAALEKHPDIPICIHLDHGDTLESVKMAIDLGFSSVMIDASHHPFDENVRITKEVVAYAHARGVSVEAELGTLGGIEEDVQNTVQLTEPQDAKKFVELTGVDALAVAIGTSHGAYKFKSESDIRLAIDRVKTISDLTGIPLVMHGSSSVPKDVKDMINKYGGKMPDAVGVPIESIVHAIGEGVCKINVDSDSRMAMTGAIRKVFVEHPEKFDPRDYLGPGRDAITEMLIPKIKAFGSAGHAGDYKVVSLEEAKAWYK
#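 Giardia FBPA (40 nM reagent) was preincubated 10 min at RT with compound (up to 57.5 uM final), then substrate plus GAPDH/TPI/NAD/arsenate coupling system with diaphorase/resazurin was added; resorufin fluorescence (525/598 nm) was read after 20 min.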
# Pf growth 48h – P. falciparum growth inhibition at 48 hours (one generation); P. falciparum luciferase growth in erythrocytes, 48 h; Potency, µM (doses to about 28.7 µM), inactives show at the top dose activity change, negative = inhibition, usual class: inhibitors; actives 5.9% (n = 310,000); AID 504832; further: potency means the concentration at half of the fitted maximal effect
#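 Parasite viability was followed by luminescence of a genomically integrated firefly luciferase. Cultures held 0.1% parasitemia at 2% hematocrit (final), incubated under 5% CO2 at 37 C.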
# * marks the source's active call; other numbers are inactive results; ? = inconclusive; . = no result given; + = active, no number; [ ] = remark or other dose. Unless noted, the call rests on the fitted dose curve; in most records, active means well fitted curve in the direction sought with a large enough effect; inconclusive means small, poorly fitted or top-dose-only effect, or another doubt; inactive means no such curve, though single readings can be large; an effect the other way counts as inactive or inconclusive. On the % scale 0 is the no-effect control and ±100 the full control effect.
SMILES,Sm TGR inh,Pf growth 96h,HCMV inh,FBPA Giardia inh,Pf growth 48h
O=c1c(-c2ccc(O)cc2O)coc2cc(O)cc(O)c12,-22%,1.2µM*,14,2%,87%
COc1ccc(C(C)=O)cc1CSc1nnc(Nc2ccc(C)cc2)s1,-7%,?,-61*,-14%,?
Clc1cccc2c3c([nH]c12)CCNC3,-13%,0.59µM*,-32,-25%,13%
O=C(N/N=C/c1ccc[nH]1)c1ccccc1OCc1ccc(F)cc1,5%,-10%,?,-6%,-5%
COc1cc(C(=O)N2CCN(c3cccc(C)c3C)CC2)cc(OC)c1OC,?,10µM*,?,1%,?
COc1ccc(-c2cc(C(=O)Nc3ccc(S(=O)(=O)Nc4onc(C)c4C)cc3)c3ccccc3n2)cc1,-8%,?,28,-12%,12µM*
CC1=NOC(=O)/C1=C\c1ccc(-c2cccc(Cl)c2)o1,-4%,81%,.,-19%,44%
O=C(NCc1ccccc1Cl)C(=O)NCC1OCCCN1S(=O)(=O)c1cccs1 (stereo not drawn),-28%,2%,.,.,-22%
O=C(CSc1nccn1Cc1ccc(F)cc1)NC1CCCCC1,.,.,-34,.,.
O=C(NCC1CCCN1S(=O)(=O)c1ccccc1)c1cccc(Cl)c1 (stereo not drawn),-3%,?,12,.,?
COc1ccc(-n2c(=O)cnc3cnc(Oc4ccccc4)nc32)cc1,.,.,.,-5%,.
O=C(NCCCN1CCN(c2ccccc2F)CC1)C1CCN(S(=O)(=O)c2cccs2)CC1,4%,116%,-68*,1%,-2%
CC(=O)c1cccc(NC(=O)CSc2nnc(C(C)N(C)C)n2-c2ccc(F)cc2)c1 (stereo not drawn),18%,9%,3,-5%,-8%
C[C@@H](C(=O)Nc1ccc2ccccc2c1)[C@@H]1C[C@@]1(C)[C@@H](NC(=O)c1cnccn1)c1ccccc1,3%,?,-2,-10%,?
COc1ccc(C(C)=O)cc1CSc1nc(C)cc(C)n1,6%,?,-4,18%,12%[5.75 µM]
CCCc1cc(=O)oc2cc(C)cc(OC(C)C(=O)NCC(O)c3ccccc3)c12 (stereo not drawn),0%,?,-4,8%,0.47µM*
CC1CCN(CCCNC(=O)c2coc3nc4ccccc4nc23)CC1,-12%,38%,-3,-25%,?
Cc1cccc(NC(=O)/C(C#N)=C/c2cccc([N+](=O)[O-])c2)n1,-8%,-21%,33,-7%,34%
CC(C)N1CC2(CC(c3ccccc3C(F)(F)F)=NO2)CN1C(=O)c1ccco1 (stereo not drawn),.,.,-10,.,.
CCc1ccc(C(O)(C(C)C)C(CN2CCOCC2)c2ccccc2)cc1 (stereo not drawn),-12%,-1%,-77*,-21%,5.2µM*
Cc1ccc(Cn2c(SCc3ccc(C(=O)N4CCCCCC4)cc3)nc3ccncc32)cc1,0%,.,-24,.,.
COC(=O)c1nn(-c2ccc(C)cc2)c2nnc(Cc3ccccc3)c(=O)n12,20%,30%,-7,-1%,22%
CCN(CC)S(=O)(=O)c1ccc(C(=O)NNC(=O)c2cccs2)cc1,-4%,0.15µM*,-3,3%,0%
COc1ccc(CNC(=O)[C@H](C)N2C(=O)N3CCc4c([nH]c5ccc(OC)cc45)[C@@]3(C)C2=O)cc1,-15%,?,-40,-9%,?
C=CCc1cc(/C=N/n2cnnc2)cc(OCC)c1O,-24%,8.3µM*,3,-10%,?
SMILES,Sm TGR inh,Pf growth 96h,HCMV inh,FBPA Giardia inh,Pf growth 48h
COCc1cc(N2CCN(C(=O)OC(C)(C)C)C[C@@H]2C)ccc1N1CC[C@@H](O)C1,.,.,19,.,.
Oc1ccc(Br)cc1CNc1ccccn1,6%,6.6µM*,0,-1%,?
Cc1ccc(NC(=O)CN2CCN(C(=O)c3ccco3)CC2)cc1S(=O)(=O)N(C)C,.,.,4,.,.
Cc1ccc(S(=O)(=O)N2CCN(C(=O)c3cc4c(C)nn(-c5ccccc5C)c4s3)CC2)cc1,-9%,3.3µM*,-34,-1%,4.7µM*
CN(C(=O)C1CCC(CNS(=O)(=O)c2cccc3cccnc23)CC1)C1CCCCC1 (stereo not drawn),2%,?,-32,-7%,?
O=C1CCN(S(=O)(=O)c2ccccc2)CCN1CCOCc1ccccc1,-5%,9.3µM*,6,-5%,-6%
O=C(C1CCC1)N1CCN(c2ccc(Cl)cc2)CC1,-1%,7.4µM*,55,11%,4%
COc1cccc(CN2CC3(CN(S(C)(=O)=O)C3)c3c(n(C)c4cc(OC)ccc34)[C@H]2CO)c1,.,.,-33,.,.
O=C(Cn1cccc1C(=O)c1ccccc1)NCc1cccc(Cl)c1,12%,13µM*,11,2%,44%
c1ccc2c3c([nH]c2c1)C(C1CCCCC1)N(Cc1ncc[nH]1)CC3 (stereo not drawn),-29%,?,11,0%,2.1µM*
CCCCCCCCn1ccc(=N)cc1,10%,?,?,6%,0.37µM*
CCCCCCN(C(=O)CCCCCN1C(=O)NC(c2ccc(-c3ccccc3)cc2)C(C(=O)OCc2ccccc2)=C1C)C(C(=O)NCCCC)c1ccc(O)c(C(=O)OC)c1 (stereo not drawn),15%,2.1µM*,.,3%,2.1µM*
Cc1ccccc1CC1(CO)CCCN(Cc2ccccc2Cl)C1 (stereo not drawn),25µM*,?,3,5%,-27%
O=[N+]([O-])c1ccc2c(c1)ncn2-c1ccccc1,0%,?,-70*,-10%,29%
CC[C@@]12C(=O)N(c3ccc(C)cc3)C(=O)N1[C@H](c1cccc(C)c1)[C@@H]1C(=O)N(Cc3ccccc3)C(=O)[C@@H]12,5%,?,-22,.,?
Cc1ccc(S(=O)(=O)N2CCN(Cc3ccco3)CC2)c(C)c1,-7%,?,-6,.,?
O=C(COC(=O)c1c(Cl)cccc1Cl)Nc1cc(Cl)ccc1Oc1ccccc1,-5%,?,-1,-8%,13µM*
CCOCCOC(=O)CCSc1n[nH]c(=O)[nH]c1=O,27%,10µM*,-21,-3%,14%
Cc1ccc(C(C)C)n1C(=O)OC(C)(C)C,.,.,.,0%[12.9 µM],.
CC(C)(C)n1ncc2c(=O)n(CC(=O)Nc3ccccc3)cnc21,0%,4%,-3,1%,1%
COc1cc(/C=C2/CC/C(=C/c3ccc(O)c(OC)c3)C2=O)ccc1O,45µM*,?,0,-20%,3.3µM*
CC(C)(C)c1ccc(/C=N/NC(=S)Nc2cccnc2)cc1,-2%,?,.,-1%,?
